Among the data in the supplement of paper PMC10849652 are log2 fold change values, retold here.

Common to all, as to assay: log2 fold change, soluble protein after heating vs DMSO (PISA); higher = thermal stabilisation; K562 lysate, 10 uM; active = over 0.2 and 3.5 SD of the protein, either way, in both replicates (recomputed)
Compound in assay [1]: NCC(=O)Nc1ccc(-n2nc(C(F)(F)F)cc2-c2ccc3c(ccc4ccccc43)c2)cc1
In short, it runs like this:
(§1)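 Dounce homogenisation of K562 pellets in PBS pH 7.4 with 1 mM MgCl2 produced a crude extract, used at 1 mg/mL protein. Exposure to 10 μM compound lasted 30 min, and aliquots were then heated for 3 min across 48°C-58°C, pooled and brought to 0.5% NP-40 at 4°C. The supernatant after 21,000xg for 90 min was quantified by TMTpro 16plex LC-MS/MS with channel sums equalised. Duplicate values are given as log-two fold change in thermal stability relative to solvent controls.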

Compound in assay [2]: O=C(CCCCCCC(=O)Nc1ccccc1)NO [vorinostat]
In outline: as §1

Compound in assay [3]: O=C(O)c1ccc2c(c1)nc(Nc1cccc(Cl)c1)c1ccncc12 [silmitasertib]
In short, it runs like this:
as §1

Compound in assay [4]: O=C1NC(=O)C(c2cnc3ccccn23)=C1c1cn2c3c(cc(F)cc13)CN(C(=O)N1CCCCC1)CC2
In outline:
as §1

Compound in assay [5]: c1cn2cc(-c3ccc4cn[nH]c4c3)nc(Nc3ccc(N4CCOCC4)cc3)c2n1 [entospletinib]
In short, it runs like this: as §1

Targets with a hit are over-represented here; the source holds about 8,800 in all. About 0.5% of all pairs of compound and target were hits. Values without a mark were called inactive.

Sequence of UniProt P35711 (P35711 whole entry, looked up): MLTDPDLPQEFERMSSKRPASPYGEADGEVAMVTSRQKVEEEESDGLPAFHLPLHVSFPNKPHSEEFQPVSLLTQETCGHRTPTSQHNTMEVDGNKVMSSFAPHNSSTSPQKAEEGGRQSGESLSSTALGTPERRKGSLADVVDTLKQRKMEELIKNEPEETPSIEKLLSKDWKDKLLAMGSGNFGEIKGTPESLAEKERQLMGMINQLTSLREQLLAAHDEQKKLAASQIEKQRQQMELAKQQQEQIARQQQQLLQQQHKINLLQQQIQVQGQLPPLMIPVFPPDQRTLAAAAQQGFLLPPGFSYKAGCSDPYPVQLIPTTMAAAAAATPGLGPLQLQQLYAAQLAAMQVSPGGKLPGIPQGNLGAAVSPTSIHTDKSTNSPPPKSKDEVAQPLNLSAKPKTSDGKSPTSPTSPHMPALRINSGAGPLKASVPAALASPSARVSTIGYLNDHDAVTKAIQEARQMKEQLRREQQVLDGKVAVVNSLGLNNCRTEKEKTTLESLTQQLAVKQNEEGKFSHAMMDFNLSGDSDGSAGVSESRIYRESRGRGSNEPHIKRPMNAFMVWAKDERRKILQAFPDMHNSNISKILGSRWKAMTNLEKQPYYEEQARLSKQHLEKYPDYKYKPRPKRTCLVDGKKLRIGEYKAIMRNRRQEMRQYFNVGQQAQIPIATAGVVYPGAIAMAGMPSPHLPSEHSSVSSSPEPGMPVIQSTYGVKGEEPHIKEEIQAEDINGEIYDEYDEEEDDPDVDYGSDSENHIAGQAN
Sequence of UniProt Q96DI7 (Q96DI7 whole entry, looked up): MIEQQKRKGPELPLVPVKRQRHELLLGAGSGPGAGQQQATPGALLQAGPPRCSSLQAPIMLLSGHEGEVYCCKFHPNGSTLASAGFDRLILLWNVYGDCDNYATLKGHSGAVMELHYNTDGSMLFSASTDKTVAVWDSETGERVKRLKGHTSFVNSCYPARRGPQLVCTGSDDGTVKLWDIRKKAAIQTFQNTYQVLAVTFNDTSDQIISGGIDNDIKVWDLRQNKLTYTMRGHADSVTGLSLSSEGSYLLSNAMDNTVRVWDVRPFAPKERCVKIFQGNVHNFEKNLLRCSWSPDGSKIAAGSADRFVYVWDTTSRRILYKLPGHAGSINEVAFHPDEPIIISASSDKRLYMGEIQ
Sequence of UniProt O43808 (O43808 whole entry, looked up): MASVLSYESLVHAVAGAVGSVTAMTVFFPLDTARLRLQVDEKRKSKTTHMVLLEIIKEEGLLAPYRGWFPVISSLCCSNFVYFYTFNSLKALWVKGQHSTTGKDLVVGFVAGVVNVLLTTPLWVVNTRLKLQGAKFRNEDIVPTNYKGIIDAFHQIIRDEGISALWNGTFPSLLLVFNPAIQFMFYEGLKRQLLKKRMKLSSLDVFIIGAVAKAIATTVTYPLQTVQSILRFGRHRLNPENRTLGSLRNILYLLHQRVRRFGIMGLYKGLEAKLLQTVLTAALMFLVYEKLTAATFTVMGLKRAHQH
Sequence of UniProt Q92844 (Q92844 whole entry, looked up): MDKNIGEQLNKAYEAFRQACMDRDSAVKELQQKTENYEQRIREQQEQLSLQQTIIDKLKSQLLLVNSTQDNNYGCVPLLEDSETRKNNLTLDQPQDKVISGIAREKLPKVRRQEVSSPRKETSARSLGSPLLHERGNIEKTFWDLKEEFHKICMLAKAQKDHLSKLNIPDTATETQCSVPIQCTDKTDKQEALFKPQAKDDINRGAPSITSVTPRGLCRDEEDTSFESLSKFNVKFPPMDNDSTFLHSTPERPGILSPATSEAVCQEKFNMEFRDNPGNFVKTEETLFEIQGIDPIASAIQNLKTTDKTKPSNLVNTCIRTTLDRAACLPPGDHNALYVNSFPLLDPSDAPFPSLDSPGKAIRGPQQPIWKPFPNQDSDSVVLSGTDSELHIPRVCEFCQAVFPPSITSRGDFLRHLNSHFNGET
Sequence of UniProt Q9C0B7 (Q9C0B7 whole entry, looked up): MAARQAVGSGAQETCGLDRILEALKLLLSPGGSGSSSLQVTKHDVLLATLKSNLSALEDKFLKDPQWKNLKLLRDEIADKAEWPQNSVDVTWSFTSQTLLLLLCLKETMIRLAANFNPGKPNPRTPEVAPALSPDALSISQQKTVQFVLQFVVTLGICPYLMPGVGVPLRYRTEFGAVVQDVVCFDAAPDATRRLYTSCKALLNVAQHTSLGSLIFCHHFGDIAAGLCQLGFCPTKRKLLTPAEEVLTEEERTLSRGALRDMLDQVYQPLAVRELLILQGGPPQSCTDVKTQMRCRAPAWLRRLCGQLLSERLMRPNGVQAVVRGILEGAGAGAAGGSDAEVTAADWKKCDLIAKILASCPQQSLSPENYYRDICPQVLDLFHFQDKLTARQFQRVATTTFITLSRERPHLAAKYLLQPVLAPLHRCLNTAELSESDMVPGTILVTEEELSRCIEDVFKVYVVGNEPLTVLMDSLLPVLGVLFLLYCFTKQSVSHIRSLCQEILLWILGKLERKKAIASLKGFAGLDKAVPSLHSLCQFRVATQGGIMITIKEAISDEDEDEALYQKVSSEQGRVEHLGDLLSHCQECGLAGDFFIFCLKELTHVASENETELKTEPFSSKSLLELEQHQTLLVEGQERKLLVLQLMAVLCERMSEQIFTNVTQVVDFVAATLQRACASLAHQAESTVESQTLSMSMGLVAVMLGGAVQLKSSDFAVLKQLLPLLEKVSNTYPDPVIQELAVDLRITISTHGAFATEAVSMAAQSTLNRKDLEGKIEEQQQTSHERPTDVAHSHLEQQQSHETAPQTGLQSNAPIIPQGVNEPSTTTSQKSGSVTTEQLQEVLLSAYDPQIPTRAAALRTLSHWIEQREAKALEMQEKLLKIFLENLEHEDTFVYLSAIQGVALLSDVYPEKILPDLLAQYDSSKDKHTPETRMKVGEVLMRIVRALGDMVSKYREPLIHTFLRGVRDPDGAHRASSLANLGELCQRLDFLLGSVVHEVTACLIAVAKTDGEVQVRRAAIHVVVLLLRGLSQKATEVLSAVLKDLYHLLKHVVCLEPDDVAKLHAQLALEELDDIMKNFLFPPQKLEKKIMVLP
Sequence of UniProt Q13573 (Q13573 whole entry, looked up): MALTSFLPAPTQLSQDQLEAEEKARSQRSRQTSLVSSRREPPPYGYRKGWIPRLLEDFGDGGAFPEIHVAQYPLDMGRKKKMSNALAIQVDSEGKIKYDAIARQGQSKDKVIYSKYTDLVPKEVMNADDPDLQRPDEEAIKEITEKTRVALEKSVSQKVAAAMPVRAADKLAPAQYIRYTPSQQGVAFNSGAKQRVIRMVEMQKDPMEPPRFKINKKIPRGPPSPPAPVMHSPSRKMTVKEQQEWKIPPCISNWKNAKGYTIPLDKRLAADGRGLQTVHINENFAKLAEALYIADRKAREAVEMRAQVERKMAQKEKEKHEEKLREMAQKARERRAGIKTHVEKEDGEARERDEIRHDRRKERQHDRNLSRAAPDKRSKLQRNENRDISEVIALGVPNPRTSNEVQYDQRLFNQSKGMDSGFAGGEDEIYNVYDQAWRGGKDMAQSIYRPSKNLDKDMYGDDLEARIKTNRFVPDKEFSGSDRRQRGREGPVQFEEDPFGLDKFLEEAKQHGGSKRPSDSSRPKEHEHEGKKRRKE
Sequence of UniProt Q13242 (Q13242 whole entry, looked up): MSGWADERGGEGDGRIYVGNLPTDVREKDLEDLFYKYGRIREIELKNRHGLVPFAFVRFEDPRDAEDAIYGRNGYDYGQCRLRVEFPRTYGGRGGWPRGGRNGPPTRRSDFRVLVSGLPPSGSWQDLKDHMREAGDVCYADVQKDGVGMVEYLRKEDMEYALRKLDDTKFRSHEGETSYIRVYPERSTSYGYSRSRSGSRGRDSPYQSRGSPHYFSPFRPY
Sequence of UniProt Q8NDV3 (Q8NDV3 whole entry, looked up): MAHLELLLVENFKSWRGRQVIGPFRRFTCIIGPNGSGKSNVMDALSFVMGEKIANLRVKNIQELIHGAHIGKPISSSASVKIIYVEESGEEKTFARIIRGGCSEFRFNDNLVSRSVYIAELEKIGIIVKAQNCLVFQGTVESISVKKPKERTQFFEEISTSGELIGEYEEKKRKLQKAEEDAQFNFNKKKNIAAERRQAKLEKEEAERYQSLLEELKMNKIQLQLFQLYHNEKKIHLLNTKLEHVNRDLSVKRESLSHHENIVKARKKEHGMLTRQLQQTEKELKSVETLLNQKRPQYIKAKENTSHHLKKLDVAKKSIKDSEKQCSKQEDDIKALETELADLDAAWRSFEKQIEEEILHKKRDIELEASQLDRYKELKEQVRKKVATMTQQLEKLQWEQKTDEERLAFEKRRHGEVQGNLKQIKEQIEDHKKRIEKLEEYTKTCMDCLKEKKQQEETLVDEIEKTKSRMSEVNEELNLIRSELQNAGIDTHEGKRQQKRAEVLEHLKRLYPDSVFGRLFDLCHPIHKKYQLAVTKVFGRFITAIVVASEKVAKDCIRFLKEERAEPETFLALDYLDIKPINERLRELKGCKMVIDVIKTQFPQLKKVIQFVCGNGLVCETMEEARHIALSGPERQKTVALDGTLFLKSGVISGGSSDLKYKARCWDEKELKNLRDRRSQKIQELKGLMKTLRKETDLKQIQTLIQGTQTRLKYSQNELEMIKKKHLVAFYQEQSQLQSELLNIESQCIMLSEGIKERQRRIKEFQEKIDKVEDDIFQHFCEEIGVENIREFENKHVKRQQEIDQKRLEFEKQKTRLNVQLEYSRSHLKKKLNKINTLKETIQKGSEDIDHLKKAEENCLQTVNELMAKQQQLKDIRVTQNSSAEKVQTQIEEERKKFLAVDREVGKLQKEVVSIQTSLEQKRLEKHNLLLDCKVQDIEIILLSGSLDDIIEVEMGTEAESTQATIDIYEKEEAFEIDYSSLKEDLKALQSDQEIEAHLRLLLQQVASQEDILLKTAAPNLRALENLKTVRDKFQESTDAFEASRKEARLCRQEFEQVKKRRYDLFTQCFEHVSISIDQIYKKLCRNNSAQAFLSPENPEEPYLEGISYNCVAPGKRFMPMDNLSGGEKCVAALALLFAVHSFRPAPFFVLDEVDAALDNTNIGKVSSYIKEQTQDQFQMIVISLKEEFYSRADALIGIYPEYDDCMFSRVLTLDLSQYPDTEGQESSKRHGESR

Turning to SRSF9 (UniProt Q13242), the log2 fold change in assay [1] was -0.182; in assay [2], -0.113; in assay [3], 0.069; in assay [4], -0.035; in assay [5], 0.007.

On to SNRNP40 (UniProt Q96DI7), for which the log2 fold change in assay [1] is 0.01; in assay [2] it was 0.233; in assay [3], -0.012; in assay [4], 0.022; in assay [5], 0.03.

For the target SNW1 (UniProt Q13573), the log2 fold change was 0.011 in assay [1]; 0.224 (active) in assay [2]; -0.003 in assay [3]; -0.012 in assay [4]; 0.009 in assay [5].

For the target TANGO6 (UniProt Q9C0B7), the log2 fold change in assay [1] was 0.007; in assay [2], -0.389 (active); in assay [3], 0.019; in assay [4], -0.037; in assay [5], -0.009.

As to TANK (UniProt Q92844), the log2 fold change in assay [1] is 0.041; in assay [2] it was -0.102; in assay [3], 0.124; in assay [4], 0.071; in assay [5] it was 0.132.

With SMC1B isoform 3 (UniProt Q8NDV3), the log2 fold change in assay [1] was -0.063; in assay [2] it was 0.068; in assay [3], -0.011; in assay [4] it was 0.026; in assay [5] it was 0.004.

For the target SLC30A9 (UniProt Q6PML9), the log2 fold change in assay [1] was -0.109; in assay [2], 0.071; in assay [3], -0.058; in assay [4], 0.004; in assay [5], -0.027.

For the target SOX5 (UniProt P35711), the log2 fold change was -0.036 in assay [1]; -0.014 in assay [2]; 0.099 in assay [3]; -0.027 in assay [4]; -0.083 in assay [5].

On to SLC25A17 (UniProt O43808), for which the log2 fold change is 0.021 in assay [1]; 0.015 in assay [2]; -0.026 in assay [3]; -0.033 in assay [4]; -0.027 in assay [5].
